Bioassay records as filed in PubChem BioAssay.
Shown are actives, neighbours in structure and some others; about 3.5% of the full set was active somewhere.
MITF inh: MITF inhibitors, primary screen, biochemical, AlphaScreen, human; Microphthalmia-associated transcription factor (Homo sapiens), O75030; AlphaScreen MITF homodimerization, bead proximity signal; AID 1259374, 2018; inhibition, % at 2.6 µM; actives 0.91% (n = 650,000); in the data active means inhibition above about 50%;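 further: 0% = vehicle wells with protein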
Target sequence (O75030 whole entry, looked up): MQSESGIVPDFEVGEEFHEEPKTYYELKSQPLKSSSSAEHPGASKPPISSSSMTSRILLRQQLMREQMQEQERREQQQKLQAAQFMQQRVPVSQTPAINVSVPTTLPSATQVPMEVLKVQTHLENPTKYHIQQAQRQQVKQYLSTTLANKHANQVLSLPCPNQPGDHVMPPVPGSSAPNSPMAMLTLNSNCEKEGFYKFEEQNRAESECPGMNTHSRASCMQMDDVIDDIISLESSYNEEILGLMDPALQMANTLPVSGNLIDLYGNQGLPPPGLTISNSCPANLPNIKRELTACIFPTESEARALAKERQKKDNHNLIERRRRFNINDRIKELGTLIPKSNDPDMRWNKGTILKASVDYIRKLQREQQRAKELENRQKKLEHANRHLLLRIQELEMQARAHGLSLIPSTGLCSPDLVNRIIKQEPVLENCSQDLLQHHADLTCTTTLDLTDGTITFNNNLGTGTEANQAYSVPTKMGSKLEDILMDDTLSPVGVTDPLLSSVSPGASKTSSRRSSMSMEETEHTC
FBW7 act: FBW7 E3 ligase activators, primary screen, biochemical, AlphaScreen, human; normalized activity (activation), % at 26.1 µM; actives 0.13% (n = 650,000); F-box/WD repeat-containing protein 7 (Homo sapiens), Q969H0; AlphaScreen FBW7–phospho-cyclin E peptide binding, activator screen; in the data active means normalized activity above about 1.9%;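 further: purified mutant Fbw7 with reduced substrate affinity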
TEAD-YAP inh: TEAD-YAP interaction inhibition, primary screen, TEAD-YAP interaction inhibitor project, luminescence, HEK-TIYL cells. AID 1259422, 2018. inhibition, % at 9.12 µM. actives 1.4% (n = 640,000). TEAD-Gal4/YAP UAS-luciferase luminescence; in the data active means inhibition above about 32%;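 further: 0% = median of test compound wells and 100% = reference inhibitor wells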
GPR151 ag: activators of human GPR151, primary screen, cell-based, PathHunter beta-arrestin, luminescence; PathHunter beta-arrestin GPR151 cells; actives 1% (n = 650,000); activation, % at 11.2 µM; in the data active means activation above about 4.9%;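 further: 0% = median of compound wells and 100% = cells with positive control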
Numbers without * were called inactive; ! = a repeat was not active.

SMILES	MITF inh	FBW7 act	TEAD-YAP inh	GPR151 ag
CN(CCc1ccccn1)Cc1ccccc1C(F)(F)F	34.7	0.5	-2.0	-1.1
CCn1c(C2COc3ccccc3O2)nc2ccc(-c3ncnc4[nH]ccc34)cc21 (stereo unspecified)	19.0	0.8	-2.7	0.9
CC(=O)c1cc2c(cc1NS(=O)(=O)c1ccc(C(C)(C)C)cc1)OCO2	3.5	-0.1	-4.0	0.3
CC(=O)Nc1ccc(C(=O)NCCN2Cc3ccccc3OC(c3ccsc3)C2)cc1 (stereo unspecified)	2.8	0.2	10.1	-0.5
Cc1c(C(=O)Nc2cccc(C(=O)O)c2)cccc1[N+](=O)[O-]	15.5	3.5*	-0.8	1.1
CCC(=O)Nc1ccc2nc(SCC(=O)N3CCN(c4ccccc4)CC3)sc2c1	4.5	0.1	45.1*	3.5
CC1=C(C(=O)OC2CCCCC2)C(c2ccc(F)cc2)C2=C(CC(c3ccccc3)CC2=O)N1 (stereo unspecified)	14.2	1.9*	9.1	-0.3
Cc1ccc2oc(-c3ccc(N)cc3)nc2c1	5.1	-0.1	69.5*	-7.3
CC1=C(C(=O)OCC2CCCO2)C(c2ccc(O)cc2)C2=C(CC(C)(C)CC2=O)N1 (stereo unspecified)	-2.6	0.0	-17.1	-0.7
COc1cc2c(cc1OC)-c1nnc(-c3ccc4ccccc4n3)n1C(C)(C)C2	4.8	0.1	1.3	-0.1
COc1ccc(Br)cc1/C=N/N=C(N)N	3.4	-0.1	42.5*	-2.2
Cn1c(N)c(C#N)c2nc3ccccc3nc21	8.5	0.8	-2.1	1.0
COc1ccc(C2CC(=O)C3=C(C2)NC(C)=C(C(=O)OC(C)C)C3c2ccccc2F)cc1OC (stereo unspecified)	10.5	0.2	43.3*	0.1
O=C(NC1CCCCCC1)/C(=C/c1ccco1)n1nnnc1-c1ccccc1	7.3	0.3	34.5*	0.7
c1ccc(Nc2cc(-c3ccnc(Nc4ccccc4)c3)ccn2)cc1	10.9	-0.1	38.0*	-0.8
Cc1ccc(C2C(C(=O)c3cccs3)=C(O)C(=O)N2CCCN(C)C)cc1 (stereo unspecified)	0.1	-0.2	1.7	0.1
Cc1ccc(NC(=S)N(Cc2ccccc2)Cc2cccs2)cc1Cl	-4.8	0.0	35.9*	-0.2
c1cc(-n2cnc3c(Nc4ccc(N5CCOCC5)cc4)nc(NCCN4CCOCC4)nc32)cs1	3.1	-0.2	44.6*	-0.2
Cc1ccc(OCCN2CCOCC2)c(Cl)c1	-7.2	-0.1	-4.2	1.7
N#Cc1ccc2c(c1)N(Cc1ccccc1F)C(=O)C1CCCN21 (stereo unspecified)	-2.8	0.5	4.8	1.7
O=[N+]([O-])c1ccc(CN2CCSCC2)cc1	48.4	-0.3	4.8	0.7
Cc1ccccc1COc1cccc2ccc(N3CCN(C(=O)c4ccco4)CC3)nc12	2.7	-0.2	15.6	1.8
O=C(Nc1nc2ccccc2[nH]1)c1cc(F)c(F)cc1Cl	10.4	0.4	53.8*	-10.1
Cc1nn(C)c(C)c1/C=C(/C(=O)C(C)C)n1cncn1	33.4	0.0	3.7	0.9
CNC(=O)c1ccccc1Nc1cc(NC(=O)Cc2ccccc2F)ncc1C(F)(F)F	9.3	0.0	80.7*	0.3
SMILES	MITF inh	FBW7 act	TEAD-YAP inh	GPR151 ag
CCOCCCNC(=O)CCc1nnc(-c2cc(C)oc2C)o1	-6.1	-0.2	-21.7	1.2
Fc1ccc(-c2cnc3ccc(NCCc4ccccn4)nn23)cc1	17.5	0.1	68.0*	0.0
O=C(Nc1ccc(-n2cccn2)cc1)C1CC12CCN(C(=O)c1ccc3c(c1)OCO3)CC2 (stereo unspecified)	3.3	0.2	4.2	-0.1
N#Cc1c(NC(=O)CCc2ccccc2)sc2c1CCC2	-5.1	0.0	39.5*	0.9
CCCCOc1ccc(C(=O)Nc2cc(C)ccn2)cc1	8.4	0.1	51.7*	-7.0
CSCCC(=O)N1CCC(Oc2ccc(C(=O)NCCc3ccccc3)cc2)CC1	6.5	0.0	29.5	0.2
Cc1ccc(S(=O)(=O)C(CNC(=O)C(C)C)c2cccs2)cc1 (stereo unspecified)	-8.1	0.2	1.4	-1.3
CC1=C(C(=O)OCc2ccc(C)cc2)C(c2ccccc2[N+](=O)[O-])CC(=O)N1 (stereo unspecified)	8.6	0.1	-2.6	1.8
N#C/C(=C\c1cccs1)c1cccc(C#N)c1	13.3	0.0	-4.1	-1.3
O=C(NCCCCCCNC(=O)Nc1cccnc1)Nc1cccnc1	-5.0	-0.1	57.1*	0.1
COc1ccc(-c2nc(CSCC(=O)O)c(C)o2)cc1	5.0	0.0	82.4*	-1.1
COc1ccc(C2C=C(c3ccc(C)cc3)Nc3ncnn32)cc1OC (stereo unspecified)	10.6	0.1	53.6*	-0.1
CC(=O)Oc1cc2oc3ccccc3[nH]c2c2c(=O)c3ccccc3c(=O)c12	26.2	-0.1	1.7	-0.3
Cc1ccc(Oc2ccc(-c3cnc4ccccc4n3)cc2[N+](=O)[O-])cc1C	1.4	1.9*	13.9	-0.4
COCCn1c(SCC(N)=O)nnc1-c1ccc(S(=O)(=O)N2CCCC2)cc1	2.8	0.0	3.7	1.0
CCOC(=O)N1CCc2c(sc(NC(=O)c3ccccc3[N+](=O)[O-])c2C#N)C1	-10.3	-0.1	53.4*	1.0
COc1cc(Nc2nc(-c3ccc(N4CCOCC4)nc3)ncc2C)cc(OC)c1OC	5.0	-0.2	29.9	-1.0
COCCNC(=O)[C@@H]1C[C@H](NCc2cc(C)ccc2C)CN1C1Cc2ccccc2C1	3.6	1.1	3.6	-0.1
COc1cccc(S(=O)(=O)NCc2ccc(C(=O)Nc3cccnc3)cc2)c1	11.9	0.1	50.4*	0.4
Nc1nc(Nc2ccccc2)nc2c1ncn2-c1ccsc1	13.3	0.0	37.2*	-1.5
COc1ccc(-c2nc3cc(N)ccc3o2)cc1	-3.4	0.2	31.5	-5.8
Cc1cccc(C(=O)Oc2ccc(-c3cccc(-c4ccc(OC(=O)c5cccc(C)c5)cc4)n3)cc2)c1	1.0	-0.2	-7.9	0.6
COc1cc(Br)c(CC(N)=O)cc1OC	5.8	0.1	-1.9	-0.4
NC(=O)CCC(NC(=O)NC1CCCCC1)C(=O)O (stereo unspecified)	20.0	2.1*	-9.6	-1.5
CC1=C(C(=O)NCCc2ccc(S(N)(=O)=O)cc2)C2(CCCCC2)OC1=O	-7.9	-0.2	-3.2	1.4
O=C(Nc1ccc(Br)cn1)c1cc(Br)ccc1Cl	18.4	0.8	43.0*	-0.7
